Bioassay records deposited in PubChem BioAssay by National Center for Advancing Translational Sciences (NCATS).
Hits are enriched below; roughly 19% of the tested compounds scored in any of these assays.
KB-3-1 cytotox: KB-3-1 parental cell cytotoxicity | 400,000 compounds, 1.4% hits | KB-3-1 viability, CellTiter-Glo ATP luminescence, 72 h | Potency, µM (series often up to 46.1 µM), usual class: cytotoxic; further: nearly all actives have a fitted effect of over 60% in size
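Luminescent ATP read-out (CellTiter-Glo) measures survival of drug-naive KB-3-1 cells after 72 h compound exposure at 37 °C. Titration series was screened from lowest to highest concentration, with DMSO vehicle plates as background controls.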
HT1080 IDH1KD tx: HT-1080 IDH1 knockdown cell toxicity (counter line); HT-1080 IDH1 knockdown viability, ATP luminescence, 48 h; Potency, µM (doses to about 46.1 µM), without a hit: at the highest dose activity, negative = toxicity, actives largely listed as cytotoxic; 360,000 compounds, 2% hits; AID 686971;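 further: 0% = DMSO wells and -100% = cell-free medium wells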
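Knockdown cells (IDH1KD HT-1080) received compounds 2 h after plating at 750 cells/well and were kept 48 h at 37 °C in 5% FBS RPMI. A CellTiter-Glo luminescence read gave % activity for curve fitting.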
TDP1 cell noCPT: qHTS for Inhibitors of human tyrosyl-DNA phosphodiesterase 1 (TDP1): qHTS in cells in absence of CPT; Potency, µM (top dose mostly 46.2 µM), without a hit: at the top dose activity change, negative = growth inhibition, most hits filed as inhibitors; DT40 Tdp1-/- hTDP1 cells, no CPT, ATP luminescence, 48 h; 420,000 compounds, 15% hits; further: nearly all actives have a fitted effect of over 55% in size
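A cellular qHTS used chicken DT40 cells lacking endogenous Tdp1 but carrying stably transfected human TDP1. Compounds were applied without camptothecin, and cell growth kinetics were judged by ATP-dependent luminescence after ≥48 hr.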
TDP1 cell CPT: growth inhibition of DT40 Tdp1-/-;hTDP1 cells with camptothecin (screen for TDP1 inhibitors); chicken DT40 Tdp1-/-;hTDP1 cells + 20 nM CPT, ATP luminescence, 48 h; Potency, µM (doses to about 46.2 µM), without a hit: top-dose activity change, negative = growth inhibition, hits mostly inhibitors; 420,000 compounds, 12% hits; further: nearly all actives have a fitted effect of over 55% in size
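Chicken DT40 Tdp1-/- cells stably complemented with human TDP1 were seeded at 400 cells/well in medium containing 20 nM camptothecin, exposed to pin-transferred compounds, and grown at 37 °C for at least 48 hr. Viability was read as ATP luminescence.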
KB-V1 MDR tox: kills drug-selected multidrug resistant KB-V1 cells. KB-V1 MDR cells viability, CellTiter-Glo, 72 h. Potency, µM (doses to about 46.1 µM), most hits filed as cytotoxic. 400,000 compounds, 3.4% hits; further: nearly all actives have a fitted effect of over 60% in size
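Drug-selected KB-V1 cells, grown in DMEM lacking phenol red with 10% FBS, receive compound titrations; after three days at 37 degrees C, surviving cell ATP is quantified by CellTiter-Glo luminescence and responses normalized and curve-fitted.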
HT1080NT lethal: kills 2HG-producing HT-1080-NT fibrosarcoma cells. 360,000 compounds, 1.6% hits. Potency, µM (titrated, usually from 46.1 µM), for the others: at the top dose activity, negative = less viability, actives largely listed as cytotoxic. HT-1080-NT fibrosarcoma viability, CellTiter-Glo ATP luminescence, 48 h. AID 686970;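 further: NT is the 2HG producing partner of a matched IDH1 knockdown line; 0% = DMSO-treated cells and -100% = media-only wells without cells; nearly all actives have a fitted effect of over 55% in size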
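Read-out is CellTiter-Glo luminescence after 10 minutes at room temperature, following 48 hours' compound treatment of HT-1080-NT cells (750 cells/well, RPMI, 5% FBS, 37 degrees C).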
* hit, by the source's call. The call rests on the fitted dose curve; in most records, active means well fitted curve in the direction sought with a large enough effect; inconclusive means small, poorly fitted or top-dose-only effect, or another doubt; inactive means no such curve, though single readings can be large; an effect the other way counts as inactive or inconclusive. Unless noted, on the % scale 0 is the no-effect control and ±100 the full control effect; potency means the concentration at half of the fitted maximal effect.

For O=C(CCn1cccc1)NC1CCCc2ccccc21 (configuration not stated) the results were KB-3-1 cytotox inactive, HT1080 IDH1KD tx -2%, TDP1 cell noCPT -9%, TDP1 cell CPT -21%, KB-V1 MDR tox inactive and HT1080NT lethal 2%.
For CC(=O)NCCNc1cc(-c2ccccc2C)ncn1 the results were TDP1 cell noCPT 16% and TDP1 cell CPT 13%.
COc1ccc(-c2oc3cccnc3c2C#CC2(O)CCCCC2)cc1 was read as KB-3-1 cytotox inactive, HT1080 IDH1KD tx inconclusive, TDP1 cell noCPT 23µM*, TDP1 cell CPT inconclusive, KB-V1 MDR tox inactive and HT1080NT lethal inconclusive.
`COc1ccccc1-n1cnc(N)c1C(C)=O` gave KB-3-1 cytotox inactive, HT1080 IDH1KD tx 2%, TDP1 cell noCPT -10%, TDP1 cell CPT -7%, KB-V1 MDR tox inactive and HT1080NT lethal 1%.
CC(C)c1ccc(/C=C/C(=O)Nc2ccc(CN3CCOCC3)cc2)cc1 was read as KB-3-1 cytotox inconclusive, HT1080 IDH1KD tx inconclusive, TDP1 cell noCPT 13µM*, TDP1 cell CPT 8.2µM*, KB-V1 MDR tox 16µM* and HT1080NT lethal inconclusive.
Screening Cc1ccc(S(=O)(=O)N(C)C)cc1NC(=O)COC(=O)/C(=C/c1ccc(F)cc1)c1cccs1 returned KB-3-1 cytotox inactive, HT1080 IDH1KD tx -29%, TDP1 cell noCPT 26µM*, TDP1 cell CPT 13µM*, KB-V1 MDR tox inactive and HT1080NT lethal -24%.
`Cc1nn(Cc2ccc(Cl)c(Cl)c2)c(C)c1NC(=O)c1cc(CC(C)C)on1` gave KB-3-1 cytotox inconclusive, HT1080 IDH1KD tx inconclusive, TDP1 cell noCPT 23µM*, TDP1 cell CPT 18µM*, KB-V1 MDR tox inconclusive and HT1080NT lethal inconclusive.
`CCOC(=O)c1noc2ncnc(Nc3cccc(C(F)(F)F)c3)c12` gave KB-3-1 cytotox inactive, TDP1 cell noCPT -24%, TDP1 cell CPT -24% and KB-V1 MDR tox inactive.
For Cc1cc(C)cc(Nc2nc3ccccc3nc2-n2nc(C)cc2C)c1 the results were KB-3-1 cytotox inactive, TDP1 cell noCPT 3%, TDP1 cell CPT 10% and KB-V1 MDR tox inactive.
Screening COc1ccnc(CSC(N)=Nc2ccccc2OC)c1 returned KB-3-1 cytotox inconclusive, HT1080 IDH1KD tx -6%, TDP1 cell noCPT 13µM*, TDP1 cell CPT inconclusive, KB-V1 MDR tox inconclusive and HT1080NT lethal inconclusive.
Screening Cc1[nH]c2ccccc2c1C1(O)C(=O)N(Cc2ccc(Cl)cc2)c2ccccc21 (configuration not stated) returned TDP1 cell noCPT 5.2µM* and TDP1 cell CPT 5.8µM*.
`CN(C)c1ccc(-c2cc([C@H]3[C@@H]4C=CCC[C@@]4(C)C(=O)N3Cc3ccccc3)ccc2F)cc1` gave KB-3-1 cytotox inconclusive, HT1080 IDH1KD tx -18%, TDP1 cell noCPT 23µM*, TDP1 cell CPT inconclusive, KB-V1 MDR tox inactive and HT1080NT lethal -16%.
Cc1c(CCOC(=O)c2ccccc2)sc[n+]1CC(=O)c1ccc(Br)cc1 was read as KB-3-1 cytotox inconclusive, HT1080 IDH1KD tx inconclusive, TDP1 cell noCPT inconclusive, TDP1 cell CPT inconclusive, KB-V1 MDR tox 7.3µM* and HT1080NT lethal inconclusive.
O=C(CCNC(=O)c1ccc(Cl)cc1)Nc1cc(C(F)(F)F)ccc1N1CCOCC1 was read as KB-3-1 cytotox inactive, HT1080 IDH1KD tx -6%, TDP1 cell noCPT 23µM*, TDP1 cell CPT 26µM*, KB-V1 MDR tox inconclusive and HT1080NT lethal -15%.
For N#Cc1ccc(NCCc2ccccn2)c([N+](=O)[O-])c1 the results were KB-3-1 cytotox 8.2µM*, HT1080 IDH1KD tx -1%, TDP1 cell noCPT -22%, TDP1 cell CPT -13%, KB-V1 MDR tox 1.8µM* and HT1080NT lethal 4%.
`OC(c1ccccc1)c1ncc(-c2ccc(Oc3ccccc3)cc2)[nH]1` (configuration not stated) gave KB-3-1 cytotox inactive, HT1080 IDH1KD tx -27%, TDP1 cell noCPT 18µM*, TDP1 cell CPT 23µM*, KB-V1 MDR tox inactive and HT1080NT lethal inconclusive.
`CCc1ccc(-c2[nH]c3c(c2-c2sc(C)c(C(=O)OC)c2O)c(=O)[nH]c(=O)n3C)cc1` gave KB-3-1 cytotox inconclusive, TDP1 cell noCPT 5.8µM*, TDP1 cell CPT 7.3µM* and KB-V1 MDR tox inactive.
For COc1ccccc1C(C)NC(=O)Cc1ccc(S(=O)(=O)N2CCOCC2)s1 (configuration not stated) the results were KB-3-1 cytotox inactive, HT1080 IDH1KD tx 4%, TDP1 cell noCPT inconclusive, TDP1 cell CPT -12%, KB-V1 MDR tox inactive and HT1080NT lethal 4%.
Screening COC(=O)[C@]1(CC(C)C)N[C@H](c2ccc(-c3ccc(OC)cc3)cc2)[C@@H]2C(=O)N(C)C(=O)[C@@H]21 returned KB-3-1 cytotox inconclusive, HT1080 IDH1KD tx -2%, TDP1 cell noCPT 16µM*, TDP1 cell CPT inconclusive, KB-V1 MDR tox inconclusive and HT1080NT lethal inconclusive.
Screening Cc1ccc(C(=O)N2CCN(Cc3ccc4c(c3)OCO4)CC2)c(Cl)c1 returned KB-3-1 cytotox inconclusive, HT1080 IDH1KD tx 16µM*, TDP1 cell noCPT 16µM*, TDP1 cell CPT 8.2µM*, KB-V1 MDR tox inactive and HT1080NT lethal -10%.
For O=C(c1[nH]ncc1-c1cccc(Br)c1)C1CO1 (configuration not stated) the results were KB-3-1 cytotox inconclusive, HT1080 IDH1KD tx inconclusive, TDP1 cell noCPT 1.8µM*, TDP1 cell CPT 1.6µM*, KB-V1 MDR tox inconclusive and HT1080NT lethal 26µM*.
`CCOC(=O)CCC(=O)Nc1ccc(S(=O)(=O)Nc2cc(OC)nc(OC)n2)cc1` gave KB-3-1 cytotox inactive, HT1080 IDH1KD tx 4%, TDP1 cell noCPT 2%, TDP1 cell CPT 1%, KB-V1 MDR tox inactive and HT1080NT lethal 0%.
Screening O=C(C[n+]1cccc2ccccc21)c1ccc(F)cc1 returned KB-3-1 cytotox inactive, TDP1 cell noCPT -24%, TDP1 cell CPT -9% and KB-V1 MDR tox inactive.
CCN(CC)S(=O)(=O)c1ccc(C)c(NC(=O)CN(C)C)c1 was read as KB-3-1 cytotox inactive, HT1080 IDH1KD tx 0%, TDP1 cell noCPT -14%, TDP1 cell CPT -6%, KB-V1 MDR tox inactive and HT1080NT lethal -2%.
COc1cccc(NC(=S)N2CCC(Cc3ccccc3)CC2)c1 was read as KB-3-1 cytotox inactive, HT1080 IDH1KD tx 0%, TDP1 cell noCPT inconclusive, TDP1 cell CPT 21µM*, KB-V1 MDR tox inactive and HT1080NT lethal 1%.
For COc1ccc(S(=O)(=O)N2CCN(C)CC2)cc1 the results were KB-3-1 cytotox inactive, HT1080 IDH1KD tx 1%, TDP1 cell noCPT 12%, TDP1 cell CPT 11%, KB-V1 MDR tox inactive and HT1080NT lethal 1%.
